From PubChem BioAssay
For some assays here: Measured potencies and affinities stand elsewhere. The source made the active and inactive calls. Unless noted, how the calls were made is not given here.

How the values were obtained:
[1] = antimalarial activity against Dd2 strain (AID 2302;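 active means growth inhibition above 50% at the single 2 µM test dose, taken to imply half-maximal potency below 2 µM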;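 further: 0% = DMSO untreated growth and 100% = chloroquine plus artemisinin killed control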); conditions: P. falciparum Dd2 in RBCs, LDH growth readout, 72 h; at 2 µM; stronger effect = higher value
[2] = human hepatoma cell viability loss – ATP luminescence, cytotoxicity control for P. falciparum antimalarial project, primary screen (AID 2303;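 active means inhibition above 50%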;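 further: 0% = DMSO wells and 100% = digitonin-killed cells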); conditions: HepG2 viability, 24-48 h, at 10 µM, stronger effect = higher value
[3] = molecular target: L-lactate dehydrogenase (Plasmodium falciparum (isolate CDC / Honduras)) (UniProt Q27743); assay: PfLDH activity inhibition – cell lysate, 3D7 strain, counter-screen for P. falciparum growth inhibition project (AID 2304);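 further: 0% = vehicle and 100% = reference inhibitor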; conditions: P. falciparum 3D7 crude extract, LDH APAD/NBT absorbance; at 2 µM; stronger effect = higher value
Sequence of L-lactate dehydrogenase (Plasmodium falciparum (isolate CDC / Honduras)) (Q27743 whole entry, looked up): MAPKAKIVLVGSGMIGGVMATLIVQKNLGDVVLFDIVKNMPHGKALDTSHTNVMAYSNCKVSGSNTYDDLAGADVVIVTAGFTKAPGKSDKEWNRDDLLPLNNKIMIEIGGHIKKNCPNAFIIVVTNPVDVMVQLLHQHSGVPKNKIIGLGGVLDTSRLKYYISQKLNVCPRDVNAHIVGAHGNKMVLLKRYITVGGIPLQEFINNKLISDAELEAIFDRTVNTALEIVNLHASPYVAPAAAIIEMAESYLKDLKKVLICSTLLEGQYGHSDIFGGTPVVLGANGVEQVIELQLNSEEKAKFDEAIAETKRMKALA

[4] = inhibition of 3D7 malaria parasite growth – strain 3D7 (AID 2306);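 further: 0% = DMSO wells and 100% = chloroquine plus artemisinin control wells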; conditions: P. falciparum 3D7 erythrocytic growth, LDH absorbance, 72 h; at 2 µM; stronger effect = higher value
[5] = molecular target: Calcium-dependent protein kinase 1 (Plasmodium falciparum (isolate 3D7)) (UniProt P62344); assay: PfCDPK1 kinase inhibitors, biochemical, TCAMS library (AID 1159585; cut-off not given, nearly all actives have IC50 up to about 0.98 µM;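 further: inhibitors leave more ATP so luminescence rises with inhibition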); conditions: recombinant PfCDPK1, Kinase-Glo ATP depletion luminescence
Sequence of Calcium-dependent protein kinase 1 (Plasmodium falciparum (isolate 3D7)) (P62344 whole entry, looked up): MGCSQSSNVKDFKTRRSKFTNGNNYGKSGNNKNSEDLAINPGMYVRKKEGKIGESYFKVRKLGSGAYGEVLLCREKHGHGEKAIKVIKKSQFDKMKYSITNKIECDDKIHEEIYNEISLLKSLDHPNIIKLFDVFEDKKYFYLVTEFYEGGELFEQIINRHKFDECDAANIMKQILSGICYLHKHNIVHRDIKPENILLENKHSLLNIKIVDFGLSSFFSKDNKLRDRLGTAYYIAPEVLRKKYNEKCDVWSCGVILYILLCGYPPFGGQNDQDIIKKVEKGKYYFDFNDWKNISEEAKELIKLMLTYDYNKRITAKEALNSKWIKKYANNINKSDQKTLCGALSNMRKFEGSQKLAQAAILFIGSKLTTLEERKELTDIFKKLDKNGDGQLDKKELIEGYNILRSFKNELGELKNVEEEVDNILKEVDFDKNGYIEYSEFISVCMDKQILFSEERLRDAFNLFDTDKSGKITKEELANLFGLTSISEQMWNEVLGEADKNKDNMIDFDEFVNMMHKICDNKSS

[6] = molecular target: Plasmodium falciparum protein kinase 6 (PK6, PF3D7_1337100) (UniProt Q8IDW1); assay: PfPK6 kinase inhibitors, biochemical, TCAMS library (AID 1159586); conditions: recombinant PfPK6, Kinase-Glo ATP depletion luminescence
Sequence of Plasmodium falciparum protein kinase 6 (PK6, PF3D7_1337100) (Q8IDW1 1-305): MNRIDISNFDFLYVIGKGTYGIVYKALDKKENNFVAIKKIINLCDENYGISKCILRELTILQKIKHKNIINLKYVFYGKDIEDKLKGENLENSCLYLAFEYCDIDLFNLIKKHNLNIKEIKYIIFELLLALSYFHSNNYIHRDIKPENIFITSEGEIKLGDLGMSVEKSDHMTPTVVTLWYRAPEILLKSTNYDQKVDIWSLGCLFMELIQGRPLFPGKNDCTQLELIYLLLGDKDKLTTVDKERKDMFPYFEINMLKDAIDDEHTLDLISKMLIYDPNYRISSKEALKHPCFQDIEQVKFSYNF

[7] = molecular target: Protein kinase 7 (PK7), Plasmodium falciparum 3D7 (PF3D7_0213400) (UniProt Q7YTF7); assay: inhibition of Plasmodium PK7 catalytic activity – biochemical, TCAMS antimalarial set, Kinase-Glo luminescence (AID 1159587); conditions: recombinant PfPK7, Kinase-Glo ATP depletion luminescence
Sequence of Protein kinase 7 (PK7), Plasmodium falciparum 3D7 (PF3D7_0213400) (Q7YTF7 1-343): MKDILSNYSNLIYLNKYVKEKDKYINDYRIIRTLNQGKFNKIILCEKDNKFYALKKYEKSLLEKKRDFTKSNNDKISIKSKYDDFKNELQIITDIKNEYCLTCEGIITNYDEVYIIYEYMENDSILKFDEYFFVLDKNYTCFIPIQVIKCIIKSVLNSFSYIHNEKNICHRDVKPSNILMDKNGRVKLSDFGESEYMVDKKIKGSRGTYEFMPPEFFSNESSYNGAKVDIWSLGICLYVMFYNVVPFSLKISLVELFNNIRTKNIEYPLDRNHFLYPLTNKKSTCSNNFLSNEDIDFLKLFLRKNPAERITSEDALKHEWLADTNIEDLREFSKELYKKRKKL

[8] = molecular target: Calcium-dependent protein kinase 4 (Plasmodium falciparum (isolate 3D7)) (UniProt Q8IBS5); assay: PfCDPK4 kinase inhibitors, biochemical, TCAMS library (AID 1159588; cut-off not given, nearly all actives have IC50 up to about 0.91 µM); conditions: recombinant PfCDPK4, Kinase-Glo ATP depletion luminescence
Sequence of Calcium-dependent protein kinase 4 (Plasmodium falciparum (isolate 3D7)) (Q8IBS5 whole entry, looked up): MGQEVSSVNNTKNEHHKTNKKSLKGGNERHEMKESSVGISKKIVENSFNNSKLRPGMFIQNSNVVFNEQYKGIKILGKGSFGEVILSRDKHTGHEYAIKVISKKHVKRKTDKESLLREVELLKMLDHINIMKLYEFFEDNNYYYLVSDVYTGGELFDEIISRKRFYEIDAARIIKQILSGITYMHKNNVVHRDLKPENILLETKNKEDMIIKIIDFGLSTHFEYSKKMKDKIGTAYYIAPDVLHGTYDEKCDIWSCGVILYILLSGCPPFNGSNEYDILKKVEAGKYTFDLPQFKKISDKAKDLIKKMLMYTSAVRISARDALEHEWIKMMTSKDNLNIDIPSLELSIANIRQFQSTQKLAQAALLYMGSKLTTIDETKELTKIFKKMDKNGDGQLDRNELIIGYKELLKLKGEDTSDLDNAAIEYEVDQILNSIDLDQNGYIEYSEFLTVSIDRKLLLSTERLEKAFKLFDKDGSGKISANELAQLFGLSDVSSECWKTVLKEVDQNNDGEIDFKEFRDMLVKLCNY

Cc1cc(OCCCN2CCC(NS(=O)(=O)c3cc(Br)c(Cl)s3)CC2)c2ccccc2n1
active: growth inhibition [4] 95%
inactive: growth inhibition [1] 39% | inhibition [2] 5% | inhibition [3] 3% | outcome [5] | outcome [6] | outcome [7] | outcome [8]

c1ccc2c3c(ccc2c1)Sc1c(ccc2ccccc12)N3
active: growth inhibition [4] 92%
inactive: growth inhibition [1] 31% | inhibition [2] -7% | inhibition [3] 0% | outcome [5] | outcome [6] | outcome [7] | outcome [8]

CSc1ccc2ccccc2c1CNCCCCCCNCc1c(SC)ccc2ccccc12
active: growth inhibition [1] 74% | inhibition [2] 83% | growth inhibition [4] 99%
inactive: inhibition [3] 3% | outcome [5] | outcome [6] | outcome [7] | outcome [8]

CC(C)(C)OC(=O)NCc1ccc(Nc2nnc(-c3ccc(OCC(=O)NCc4cc(C(F)(F)F)cc(C(F)(F)F)c4)c([N+](=O)[O-])c3)o2)cc1
active: growth inhibition [1] 92% | growth inhibition [4] 97%
inactive: inhibition [2] 24% | inhibition [3] -1% | outcome [5] | outcome [6] | outcome [7] | outcome [8]

CNCCNCc1ccc(-c2ccc(-c3nc4ccccc4[nH]3)s2)cc1
active: growth inhibition [4] 99%
inactive: growth inhibition [1] 15% | inhibition [2] 11% | inhibition [3] 5% | outcome [5] | outcome [6] | outcome [7] | outcome [8]

CN1CCN(C(C(=O)NCc2cc(Cl)cc(Cl)c2)c2ccc(Nc3cccc(C(F)(F)F)c3)cc2)CC1 (stereo not given)
active: growth inhibition [1] 98% | growth inhibition [4] 85%
inactive: inhibition [2] 49% | inhibition [3] 5% | outcome [5] | outcome [6] | outcome [7] | outcome [8]

CCOC(=O)c1[nH]c(-c2cccc(F)c2)nc1N
inactive: growth inhibition [1] 2% | inhibition [2] 0% | inhibition [3] 9% | outcome [5] | outcome [6] | outcome [7] | outcome [8]
active: growth inhibition [4] 98%

COc1cccc(-c2csc(C(=O)NC3CCCCN(Cc4ccc(C(C)(C)C)cc4)C3)c2)c1 (stereo not given)
active: growth inhibition [1] 66% | growth inhibition [4] 97%
inactive: inhibition [2] 9% | inhibition [3] -2% | outcome [5] | outcome [6] | outcome [7] | outcome [8]

CN(C)C(=NCCCCCCN=C(/N=C(/N)Nc1ccc(Cl)cc1)N(C)C)/N=C(/N)Nc1ccc(Cl)cc1
inactive: inhibition [2] 11% | inhibition [3] 4% | outcome [5] | outcome [6] | outcome [7] | outcome [8]
active: growth inhibition [1] 98% | growth inhibition [4] 97%

O=C(Nc1cccc(-c2ccc(CN3CCNCC3)cc2)c1)c1cccc(Cl)c1
active: growth inhibition [4] 92%
inactive: growth inhibition [1] 4% | inhibition [2] 30% | inhibition [3] -4% | outcome [5] | outcome [6] | outcome [7] | outcome [8]

O=C(Nc1ccc(Cl)cc1)NC1CCN(CCCCCNC(=O)[C@@H]2C[C@H]2c2ccc(Cl)c(Cl)c2)CC1
active: inhibition [2] 51% | growth inhibition [4] 102%
inactive: growth inhibition [1] 18% | inhibition [3] 4% | outcome [5] | outcome [6] | outcome [7] | outcome [8]

CCCNC(=O)C1Cc2c([nH]c3cc(Br)ccc23)C2(CCN(CCc3ccccc3)CC2)N1 (stereo not given)
active: growth inhibition [4] 92%
inactive: growth inhibition [1] 26% | inhibition [2] 15% | inhibition [3] -1% | outcome [5] | outcome [6] | outcome [7] | outcome [8]

CCCC(=O)NC(c1ccc(C)cc1)c1ccc2cccnc2c1O (stereo not given)
active: inhibition [2] 52% | growth inhibition [4] 88%
inactive: growth inhibition [1] 45% | inhibition [3] -4% | outcome [5] | outcome [6] | outcome [7] | outcome [8]

COC(=O)C(C)NCC(=O)c1ccccc1 (stereo not given)
active: growth inhibition [4] 97%
inactive: growth inhibition [1] 23% | inhibition [2] 5% | inhibition [3] 4% | outcome [5] | outcome [6] | outcome [7] | outcome [8]

CC(=O)Nc1cccc(CNc2cc(C)nc(Nc3ccc(C)cc3)n2)c1
inactive: growth inhibition [1] 23% | inhibition [2] 18% | inhibition [3] 0% | outcome [5] | outcome [6] | outcome [7] | outcome [8]
active: growth inhibition [4] 82%

CCN(CC)c1ccc(C(c2ccc(N(CC)CC)cc2)c2ccc([N+](=O)[O-])cc2)cc1
inactive: inhibition [2] 20% | inhibition [3] 0% | outcome [5] | outcome [6] | outcome [7] | outcome [8]
active: growth inhibition [1] 63% | growth inhibition [4] 82%

Cc1nn(C)c(C)c1CN(Cc1nc(-c2cccc(Oc3ccccc3)c2)oc1C)C1CC1
active: growth inhibition [1] 98% | growth inhibition [4] 101%
inactive: inhibition [2] 7% | inhibition [3] 0% | outcome [5] | outcome [6] | outcome [7] | outcome [8]

Cc1cc(Nc2cccc(C#N)c2)nc(Nc2ccccc2C)n1
inactive: growth inhibition [1] 46% | inhibition [2] 10% | inhibition [3] 0% | outcome [5] | outcome [6] | outcome [7] | outcome [8]
active: growth inhibition [4] 95%

COc1cccc(C(O)CNc2ccnc(Nc3ccc(Cl)cc3)n2)c1 (stereo not given)
active: growth inhibition [4] 99%
inactive: growth inhibition [1] 46% | inhibition [2] 31% | inhibition [3] -7% | outcome [5] | outcome [6] | outcome [7] | outcome [8]

COc1ccc(N2CCN(CCCN3CCN(C(=O)c4ccc(/C=C/c5ccc(Cl)c(Cl)c5)cc4)CC3)CC2)c(OC)c1
inactive: inhibition [2] 47% | inhibition [3] -3% | outcome [5] | outcome [6] | outcome [7] | outcome [8]
active: growth inhibition [1] 52% | growth inhibition [4] 93%

CCCN(CCC)CCCN(CCCN(CCC)CCC)c1cc(C)nc(Nc2ccc3cc(Br)ccc3c2)n1
inactive: inhibition [3] 1% | outcome [5] | outcome [6] | outcome [7] | outcome [8]
active: growth inhibition [1] 99% | inhibition [2] 99% | growth inhibition [4] 98%

CCOc1ccc2c(c1)C(C)(c1ccc3c(c1)C(C)CC(C)(C)N3)CC(C)(C)N2 (stereo not given)
active: growth inhibition [4] 94%
inactive: growth inhibition [1] 3% | inhibition [2] 5% | inhibition [3] -5% | outcome [5] | outcome [6] | outcome [7] | outcome [8]

Cc1cc(N[C@@H](Cc2ccccc2)C(=O)Nc2ccccc2)nc(NCCc2cccs2)n1
active: growth inhibition [1] 72% | growth inhibition [4] 100%
inactive: inhibition [2] -1% | inhibition [3] -1% | outcome [5] | outcome [6] | outcome [7] | outcome [8]

CCN(CC)c1ccc(C(=O)Cn2ccc(=N)cc2)cc1
inactive: inhibition [3] 3% | outcome [5] | outcome [6] | outcome [7] | outcome [8]
active: growth inhibition [1] 64% | inhibition [2] 92% | growth inhibition [4] 84%

S=C(NCCc1ccccc1)Nc1ccc2ncsc2c1
active: growth inhibition [4] 96%
inactive: growth inhibition [1] 3% | inhibition [2] -20% | inhibition [3] -3% | outcome [5] | outcome [6] | outcome [7] | outcome [8]

COc1ccc2c(c1)c(C1CCN(CCCCNC(=O)c3ccc(-c4ccc(C(F)(F)F)cc4)cc3)CC1)cn2C(C)C
active: growth inhibition [4] 99%
inactive: growth inhibition [1] 21% | inhibition [2] 26% | inhibition [3] 0% | outcome [5] | outcome [6] | outcome [7] | outcome [8]

O=C(NCC(NCCCNc1cc(=O)c2ccccc2[nH]1)c1cc(Br)cc(Br)c1)C1=CCCC1 (stereo not given)
active: growth inhibition [4] 96%
inactive: growth inhibition [1] 48% | inhibition [2] -4% | inhibition [3] 7% | outcome [5] | outcome [6] | outcome [7] | outcome [8]

COc1cc2nc(NCc3nc4ccccc4[nH]3)nc(N)c2cc1OC
active: growth inhibition [4] 97%
inactive: growth inhibition [1] 10% | inhibition [2] 3% | inhibition [3] -2% | outcome [5] | outcome [6] | outcome [7] | outcome [8]

COc1ccc(Nc2ncc3c(-c4cccc(NC(=O)c5ccccc5)c4)c[nH]c3n2)cc1OC
active: growth inhibition [1] 95% | inhibition [2] 54% | growth inhibition [4] 101%
inactive: inhibition [3] -7% | outcome [5] | outcome [6] | outcome [7] | outcome [8]

CNC(=O)c1ccc2nc(-c3ccc(-c4ccccc4)cc3)n(CC3CCN(CC4CCCC4)CC3)c2c1
inactive: growth inhibition [1] 36% | inhibition [2] 13% | inhibition [3] -6% | outcome [5] | outcome [6] | outcome [7] | outcome [8]
active: growth inhibition [4] 84%

Cc1cccc2[nH]c(-c3ccc(-c4ccc(CN5CCCC(N)C5)cc4)s3)nc12 (stereo not given)
inactive: inhibition [2] 29% | inhibition [3] -9% | outcome [5] | outcome [6] | outcome [7] | outcome [8]
active: growth inhibition [1] 100% | growth inhibition [4] 101%

CCCCCN=C(N)c1ccc(OCCCCCOc2ccc(C(N)=NCCCCC)cc2)cc1
inactive: inhibition [2] 3% | inhibition [3] 6% | outcome [5] | outcome [6] | outcome [7] | outcome [8]
active: growth inhibition [1] 98% | growth inhibition [4] 99%

O=C(Nc1ccc(C(F)(F)F)cc1)NC1CCN(c2ccnc3cc(Cl)ccc23)CC1
inactive: inhibition [2] 22% | inhibition [3] -3% | outcome [5] | outcome [6] | outcome [7] | outcome [8]
active: growth inhibition [1] 74% | growth inhibition [4] 102%

COc1cccc(C2(c3cccc(OC)c3)N=C(N)N(CCCc3ccccc3)C2=O)c1
active: growth inhibition [1] 93% | growth inhibition [4] 98%
inactive: inhibition [2] 3% | inhibition [3] 4% | outcome [5] | outcome [6] | outcome [7] | outcome [8]

CC(C)N1CCN(C(CN2CCN(CCCOc3cccc(-c4ccccc4)c3)CC2)c2ccc(F)cc2)CC1 (stereo not given)
inactive: inhibition [3] -2% | outcome [5] | outcome [6] | outcome [7] | outcome [8]
active: growth inhibition [1] 99% | inhibition [2] 100% | growth inhibition [4] 100%

Cc1cc(C(=O)CN2C(=O)NC3(CCCc4ccccc43)C2=O)c(C)n1Cc1ccco1 (stereo not given)
inactive: growth inhibition [1] -5% | inhibition [2] 11% | inhibition [3] 4% | outcome [5] | outcome [6] | outcome [7] | outcome [8]
active: growth inhibition [4] 90%

O=C(/C=C/c1ccc(Cl)c(Cl)c1)N1CCC(CCN2CCC(c3c[nH]c4ccccc34)CC2)CC1
active: inhibition [2] 56% | growth inhibition [4] 100%
inactive: growth inhibition [1] 44% | inhibition [3] -3% | outcome [5] | outcome [6] | outcome [7] | outcome [8]

CCOc1cc2c(cc1S(=O)(=O)c1ccc(COc3ccc(C(F)(F)F)cc3)cc1)CCN(C)CC2
active: growth inhibition [4] 87%
inactive: growth inhibition [1] 14% | inhibition [2] 27% | inhibition [3] -5% | outcome [5] | outcome [6] | outcome [7] | outcome [8]

COc1cc(Br)c(NC(=O)Nc2ccc(C(F)(F)F)c(O[C@@H]3CCN(C)C3)c2)cc1OC
inactive: growth inhibition [1] 27% | inhibition [2] 10% | inhibition [3] -1% | outcome [5] | outcome [6] | outcome [7] | outcome [8]
active: growth inhibition [4] 97%

CC(C)NCc1ccc(-c2cccc(NC(=O)c3cccc(C#N)c3)c2)cc1
active: growth inhibition [1] 78% | growth inhibition [4] 100%
inactive: inhibition [2] 9% | inhibition [3] -6% | outcome [5] | outcome [6] | outcome [7] | outcome [8]
